Values joined by “and” are separate entries in the source; they are usually repeats but may differ in a detail not shown here. Equal entries are not always repeated. Inconclusive results are not listed. Active and inactive are the calls of the source.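 How the source made its calls, unless noted: active means compounds that lower survival of HCT116 colon cancer cells in the luminescence readout, no numeric limit stated; inactive means the rest.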
Tests used:
[1] = stimulators of insulin release from INS-1E, primary screen, cell-based, 5 mM glucose, NPC library (AID 1117329;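 active means compound raises insulin release from rat beta cells at 5 mM glucose, no numeric limit stated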); details: rat INS-1E insulin secretion, at 10 µM, stronger effect = higher value
[2] = growth inhibition of GSK3B-pretreated HCT116 cells – cell-based, CellTiter-Glo, 0.2 to 20 µM (AID 1117336;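 active means compounds lowering colon cancer cell viability after pretreatment blocking the GSK3B kinase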); details: HCT116 viability after GSK3B inhibitor, at 20 µM, stronger effect = higher value
[3] = inhibition of endothelial tube formation, primary screen, imaging, VEGF stimulated, CD31 staining, tube area, NPC library (AID 1117340;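 active means compound that reduces growth-factor-driven endothelial tube area in a mixed cell culture, no cutoff stated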); details: VEGF-stimulated ADSC/ECFC co-culture, at 10 µM, stronger effect = higher value
[4] = glucagon-like peptide 1 release enhancers, primary assay, NCI-H716 cell line, NPC library (AID 1117341;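 active means compound raises GLP1 secretion from the human gut endocrine cells, with no numeric limit stated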); details: NCI-H716 cells, at 10 µM, stronger effect = higher value
[5] = HCT116 colon cancer cell growth inhibition, primary screen, CellTiter-Glo luminescence, NPC library (AID 1117342); details: at 20 µM (top of the series)
[6] = CellTiter-Glo luminescent readout of SW480 viability loss, NPC library primary (AID 1117343;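 active means compounds that lower viability of the colon cancer cells in the luminescence readout, with no numeric limit stated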); details: CellTiter-Glo luminescence; at 20 µM (top of the series)
[7] = decreased DLD-1 cellular survival, CellTiter-Glo luminescent readout, NPC compound collection, primary HTS (AID 1117346;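 active means compounds that lower survival of DLD-1 colon cancer cells in the luminescence readout, no cutoff given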); details: DLD-1 viability, CellTiter-Glo luminescence; at 20 µM (top of the series)
[8] = differential killing of epithelial or mesenchymal cells, primary screen, imaging, PC-3E GFP, TEM4-18 mCherry, co-culture (AID 1345086;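 active means compounds killing one labelled cell type while sparing the other, by normalised counts and ratio limits, not self-fluorescent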;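 on all read-outs here: cells exposed to compound for 72 h before imaging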;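 on red/green cell ratio (normalised): normalised mesenchymal count divided by normalised epithelial count so high means epithelial killing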); details: imaging cell counts, at 1 µM; for red/green cell ratio (normalised): actives lie on both sides, counts scaled to control wells, 1 = unselective
[9] = growth inhibition of DIPG glioma cells, dose response, cell-based, SU-DIPG-XVII, MIPE5.0, CellTiter-Glo, qHTS (AID 1347060; cut-off not given, nearly all actives have AC50 up to about 26 µM); details: SU-DIPG-XVII viability, CellTiter-Glo ATP luminescence
[10] = growth inhibition of DIPG glioma cells, dose response, cell-based, SU-DIPG-XIII, MIPE4.0, CellTiter-Glo, qHTS (AID 1347061; cut-off not given, nearly all actives have AC50 up to about 37 µM;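 further: cells exposed to compound for 48 hours before readout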); details: SU-DIPG-XIII viability, CellTiter-Glo ATP luminescence
[11] = growth inhibition of DIPG glioma cells, dose response, cell-based, JHH-DIPG-1, MIPE4.0, CellTiter-Glo, qHTS (AID 1347062; cut-off not given, nearly all actives have AC50 up to about 27 µM); details: JHH-DIPG-1 viability, CellTiter-Glo ATP luminescence
[12] = growth inhibition of DIPG glioma cells, dose response, cell-based, SU-DIPG-IV, MIPE4.0, CellTiter-Glo, qHTS (AID 1347063; cut-off not given, nearly all actives have AC50 up to about 30 µM;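 further: compound exposure lasted 48 hours before the viability readout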); details: SU-DIPG-IV viability, CellTiter-Glo ATP luminescence
[13] = growth inhibition of DIPG glioma cells, dose response, cell-based, SU-DIPG-XIII, MIPE5.0, CellTiter-Glo, qHTS (AID 1347064; cut-off not given, nearly all actives have AC50 up to about 23 µM); details: SU-DIPG-XIII viability, CellTiter-Glo ATP luminescence
[14] = test system: Aerobactin synthetase IucA (Klebsiella pneumoniae); experiment: IucA aerobactin synthetase inhibitors, biochemical, Tocris library, absorbance (AID 1345561; call rule not given here;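 further: 100% = enzyme without compound and 0% = no enzyme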); details: purified IucA enzyme assay, absorbance (OD) read-out; stronger effect = lower value;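 tested at 8 µM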
[15] = measured here: epithelial PC-3E GFP cell survival
[16] = measured here: mesenchymal TEM4-18 mCherry cell survival

Row | Structure (SMILES) | insulin secretion stimulation [1] | viability decrease [2] | tube area decrease [3] | GLP1 secretion stimulation [4] | inhibition of viability [5] | viability decrease (inhibition) [6] | viability decrease (inhibition) [7] | red/green cell ratio (normalised) [8] | normalised cell number [8, 15] | normalised cell number [8, 16] | outcome [9] | outcome [10] | outcome [11] | outcome [12] | outcome [13] | remaining activity [14]
1 | Cc1c[nH]c2ccccc12 | -2.3% (inactive) | 3.8% (inactive) | 5.5% (inactive) | -1.7% (inactive) | 10.3% (inactive) | 15% (inactive) | 10% (inactive) | 0.99 (inactive) | 0.86 | 0.85 | – | – | – | – | – | –
2 | CO[C@@H]1[C@@H](OC(N)=O)[C@@H](O)[C@H](Oc2ccc3c(O)c(NC(=O)c4ccc(O)c(CC=C(C)C)c4)c(=O)oc3c2C)OC1(C)C | -0.3% (inactive) | -78.9% (inactive) | -1.9% (inactive) | 0.7% (inactive) | -1.6% (inactive) | -22.2% (inactive) | -21.8% (inactive) | 1.14 (inactive) | 1.07 | 1.21 | inactive | inactive | inactive | inactive | inactive | –
3 | C#C[C@]1(O)CC[C@H]2[C@@H]3[C@H](C)CC4=C(CCC(=O)C4)[C@H]3CC[C@@]21C | -2.8% (inactive) | 45.5% (inactive) | -5.2% (inactive) | 4.4% (inactive) | -14.3% (inactive) | 109% (active) | 79.8% (active) | – | – | – | – | – | – | – | inactive | –
4 | C#C[C@]1(O)CC[C@H]2[C@@H]3CCc4cc(OC)ccc4[C@H]3CC[C@@]21C | 0.5% (inactive) | 1.9% (inactive) | 10.3% (inactive) | 16.1% (inactive) | 45% (inactive) | 110% (active) | 26.6% (inactive) | – | – | – | – | – | inactive | inactive | inactive | –
5 | COC(=O)[C@H]1[C@H]2C[C@@H]3c4[nH]c5cc(OC)ccc5c4CCN3C[C@H]2C[C@@H](OC(=O)c2cc(OC)c(OC)c(OC)c2)[C@@H]1OC | -0.3% (inactive) | 24.4% (inactive) | 22.8% (inactive) | 3.6% (inactive) | 40.1% (inactive) | -42% (inactive) | 10.4% (inactive) | 1.08 (inactive) and 1.2 (inactive) | 0.87 and 1.06 | 0.94 and 1.27 | – | – | – | – | – | 124% (inactive)
6 | NS(=O)(=O)c1cc2c(cc1Cl)NC(C1CC3C=CC1C3)NS2(=O)=O (stereo unspecified) | -1% (inactive) | -17% (inactive) | 2.9% (inactive) | -2.5% (inactive) | -8.27% (inactive) | 8.9% (inactive) | -15.4% (inactive) | 1.29 (inactive) | 0.95 | 1.23 | – | – | – | – | – | 94.1% (inactive)
7 | CCOC(=O)O[C@]1(C(=O)OCCl)CC[C@H]2[C@@H]3CCC4=CC(=O)C=C[C@]4(C)[C@H]3[C@@H](O)C[C@@]21C | 7% (inactive) | 12.3% (inactive) | -0.4% (inactive) | 0.9% (inactive) | 3.1% (inactive) | 0.5% (inactive) | 21.9% (inactive) | – | – | – | inactive | inactive | inactive | – | inactive | –
8 | O=P(O)(O)C(O)(Cc1cccnc1)P(=O)(O)O | -1.8% (inactive) | 5.7% (inactive) | 18.1% (inactive) | 0.1% (inactive) | 5.33% (inactive) | -18.5% (inactive) | -4.9% (inactive) | 0.63 (inactive) | 1.37 | 0.87 | inactive | inactive | inactive | – | inactive | –
9 | NCCS(=O)(=O)O | 2.6% (inactive) | -1.3% (inactive) | -12% (inactive) | 0.3% (inactive) | -12.3% (inactive) | -4.6% (inactive) | -1.5% (inactive) | 0.92 (inactive) and 0.87 (inactive) | 1.27 and 1.13 | 1.17 and 0.99 | inactive | inactive | inactive | inactive | – | –
10 | NC(N)=NC(=O)Cc1c(Cl)cccc1Cl | -2.2% (inactive) | 16.7% (inactive) | 11.5% (inactive) | -3% (inactive) | 68.9% (active) | 34.1% (inactive) | 29% (inactive) | 0.93 (inactive) | 1.04 | 0.96 | – | – | – | – | – | 114% (inactive)
11 | CC1(C)O[C@@H]2C[C@H]3[C@@H]4C[C@H](F)C5=CC(=O)C=C[C@]5(C)[C@@]4(F)[C@@H](O)C[C@]3(C)[C@]2(C(=O)CO)O1 | 0.7% (inactive) | -12.2% (inactive) | 14.7% (inactive) | -0.6% (inactive) | 19.8% (inactive) | 1.8% (active) | 24.1% (inactive) | – | – | – | inactive | inactive | inactive | – | inactive | –
12 | Cc1cnc(C(=O)O)c[n+]1[O-] | 3.6% (inactive) | -16.5% (inactive) | 9.6% (inactive) | -4.7% (inactive) | 3% (inactive) | 14.8% (inactive) | -0.8% (inactive) | 0.76 (inactive) | 1.32 | 1 | inactive | inactive | inactive | inactive | inactive | –
13 | C#CCN[C@@H]1CCc2ccccc21 | 2.6% (inactive) | -29.8% (inactive) | 3.2% (inactive) | 0% (inactive) | -2% (inactive) | -41% (inactive) | -21.6% (inactive) | 0.97 (inactive) | 0.98 | 0.94 | inactive | inactive | inactive | inactive | inactive | –
